# The whole screen tested about 410,000 compounds, of which about 310 (0.076%) were called active. Inconclusive results (about 2%) are left out. The call rests on the fitted dose curve; in most records, active means well fitted curve in the direction sought with a large enough effect; inconclusive means small, poorly fitted or top-dose-only effect; inactive means flat fitted curve, though single readings scatter. Only a selection was taken, and actives are over-represented in it overall.
# Biological target: DNA dC->dU-editing enzyme APOBEC-3G (Homo sapiens) (UniProt Q9HC16)
# Experiment: qHTS for Inhibitors of Vif-A3G Interactions: qHTS; further: nearly all actives have a fitted effect of over 60% in size;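 on activity, negative = active: hits raise eYFP signal because A3G escapes Vif-driven loss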
# Conditions: HeLa A3G-eYFP + Vif (tagged APOBEC3G with the HIV-1 protein that degrades it), YFP fluorescence, overnight; series mostly up to 46.1 µM; activity, negative = active: at the top concentration
# Description: The recent discovery and characterization of host restriction factors, which provide a potent defense to invading retroviruses, has provided new targets for antiviral drug development. APOBEC3G (A3G) and APOBEC3F (A3F) are potent cytidine deaminases that block HIV-1 replication; HIV-1 expresses the Vif protein, which counteracts A3G and A3F by binding to them and inducing their proteasomal degradation. The Vif-A3G and Vif-A3F interactions provide two potential targets for development of small molecules which can interfere with the ability of Vif to degrade A3G or A3F. […] To identify inhibitors that can interfere with Vif mediated degradation of A3G and A3F, we have developed Hela cell lines that stably express A3G or A3F tagged with eYFP at the C-terminal end (A3G-eYFP or A3F-eYFP, respectively) and Vif. In the absence of an inhibitor, Vif induces degradation of A3G-eYFP and A3F-eYFP, and the cells are not fluorescent. In the presence of an inhibitor, it is expected that Vif will be unable to degrade A3G-eYFP and/or A3F-eYFP, resulting in an increase in yellow fluorescence. In this assays Vif A3G was screened against the Molecular Library Small Molecule Repository (MLSMR). NIH Chemical Genomics Center [NCGC] NIH Molecular Libraries Probe Centers Network [MLPCN] MLPCN Grant: MH093245 Assay Submitter (PI): Vinay Pathak, National Cancer Institute
# 5 uL of 700 cells/well of A3G-YFP cells are dispensed into black, clear bottom plates. The plates are incubated overnight at 37 deg C. 23 nL of compounds are added by pintool. The plates are incubated overnight at 37 deg C and then read on the TTP Acumen (Ex 488/ Em 500-530).
# On the % scale 0 is the no-effect control and ±100 the full control effect; potency means the concentration at half of the fitted maximal effect.
# Sequence of DNA dC->dU-editing enzyme APOBEC-3G (Homo sapiens) (Q9HC16 whole entry, looked up): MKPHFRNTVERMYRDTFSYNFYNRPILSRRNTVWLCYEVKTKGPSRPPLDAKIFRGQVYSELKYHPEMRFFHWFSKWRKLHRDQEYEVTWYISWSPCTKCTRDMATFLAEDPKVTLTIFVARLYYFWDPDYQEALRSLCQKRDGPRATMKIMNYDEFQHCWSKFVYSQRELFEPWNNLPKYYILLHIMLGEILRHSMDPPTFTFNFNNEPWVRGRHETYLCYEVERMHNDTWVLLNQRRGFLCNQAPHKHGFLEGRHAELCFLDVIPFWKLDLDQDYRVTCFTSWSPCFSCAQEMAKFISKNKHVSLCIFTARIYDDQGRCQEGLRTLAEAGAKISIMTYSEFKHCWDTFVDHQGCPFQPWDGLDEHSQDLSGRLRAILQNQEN
SMILES,"activity, negative = active",Potency
COc1ccc(CNC(=O)c2ccc3c(c2)nc2n3CCOC2)c(OC)c1,2.94% (inactive),
CCCCN(CC)CCCNC(=O)Cn1ncc2c([nH]c3ccc(C)cc32)c1=O,1.92% (inactive),
COc1cc(OC)c(NC(=O)c2c3c(nn2C)-c2ccccc2SC3)cc1Cl,3.23% (inactive),
O=C1C[C@H]2C=CCc3cccc(c32)CN1Cc1ccccc1,1.8% (inactive),
CCOC(=O)c1c(C)[nH]c(C)c1S(=O)(=O)NCC(=O)NCc1cccc(C)c1,-0.939% (inactive),
O=C(Nc1ccccc1F)C(c1ccccc1)N1Cc2ccccc2C1=O (stereo not given),-0.9% (inactive),
Cc1ccc(Cl)cc1N1CCN(C(=O)c2cn(C)c3ccc(S(=O)(=O)N(C)C4CCCCC4)cc3c2=O)CC1,0.271% (inactive),
N#Cc1ccc[n+](CC(=O)c2ccc(O)c(O)c2)c1,1.87% (inactive),
Cc1ccccc1NC(=O)Cn1c(=O)n(Cc2ccco2)c(=O)c2ccc(C(=O)NC3CCCC3)cc21,-3.97% (inactive),
CC(C)(C)OC(=O)N(Cc1ccco1)S(=O)(=O)c1ccccc1Br,-2.34% (inactive),
SCc1nc2ccc(Cl)cc2[nH]1,-15.9% (inactive),
CN(C)c1ccc(/C=N\Nc2ccc([N+](=O)[O-])cc2[N+](=O)[O-])cc1Cl,3.64% (inactive),
CCCN1C(=O)C(O)(CC(=O)c2ccc(CC)cc2)c2cc(Br)ccc21 (stereo not given),4.05% (inactive),
Cc1ncc(CO)c(/C=N/NC(=O)c2cccc(S(=O)(=O)N3CCCC3)c2)c1O,-0.256% (inactive),
COc1ccc(CNC(=O)Cn2nnc(-c3ccc(S(C)(=O)=O)cc3)n2)cc1,2.9% (inactive),
CC(C)(C)c1ccc(C(=O)C[N+]2(C)CCCc3ccccc32)cc1 (stereo not given),1.9% (inactive),
CC(C)OC(=O)c1ccc(NCc2cc(O)ccc2O)cc1Cl,,12.6 µM (active)
CN(C)C1=C2C=CC=CC2/C(=C2/C=Cc3ccccc32)C=C1 (stereo not given),-6.13% (inactive),
CN(C)c1ccc(/C=C/c2sc3ccccc3[n+]2C)cc1,3.75% (inactive),
CC1(C)CC(=O)c2cc(C(=O)NCc3ccccc3)c(=O)[nH]c2C1,-3.12% (inactive),
CS(=O)(=O)c1ccc(-c2nnc(NC(=O)c3ccc4c(c3)OCCO4)o2)cc1,5.26% (inactive),
CN(CCC#N)c1ccc(C=O)cc1,2.45% (inactive),
O=C(Nc1ccccc1C(F)(F)F)c1nc(S(=O)(=O)Cc2ccccc2F)ncc1Cl,-25.9% (inactive),
Cc1ccc(CSc2oc(-c3cccs3)nc2S(=O)(=O)c2ccc(C)cc2)cc1,-5.68% (inactive),
Cc1ccc2nc(/C(C#N)=C/c3ccc(-c4ccc(C(=O)OC(C)C)cc4)o3)[nH]c2c1,,2 µM (active)

SMILES,"activity, negative = active",Potency
Cc1cc(C)c2oc(C(=O)Nc3c(C(=O)Nc4ccccc4)oc4ccccc34)cc(=O)c2c1,3.43% (inactive),
COc1cc(C)ccc1OCCSc1nc2ccc(NC(=O)c3ccc(C)cc3)cc2s1,-1.22% (inactive),
Cc1ccccc1NC(=O)COc1cccc2c1CCNC2=O,-0.461% (inactive),
CCOC(=O)c1ccc(-c2ccc(/C=C(\C#N)C(=O)Nc3ccc(C)cc3)o2)cc1,2.39% (inactive),
CCCCCn1c(=O)[nH]c2cc(C(=O)Nc3ccc(F)cc3)ccc2c1=O,3.51% (inactive),
CO[C@H]1O[C@@H]2O[C@@]3(C)CC[C@@H]4[C@@H](C)CC[C@@H]([C@H]1C)[C@@]24OO3,-4.35% (inactive),
C/C=C/NNC(=O)Cc1ccc(OC)cc1,-19.1% (inactive),
CN(C)c1ccc(C=Nc2ccc(/C=C/c3ccnc4ccccc34)cc2)cc1,-29.8% (inactive),
COC(=O)c1cc(NC(=O)CCS(=O)(=O)c2cc(Br)cc3c2N(C(=O)C2CC2)CC3)cc(C(=O)OC)c1,1.17% (inactive),
CC1CCc2noc(NC(=O)c3ccc([N+](=O)[O-])cc3)c2C1 (stereo not given),-0.497% (inactive),
CCOC(=O)c1scc(-c2ccc(C)cc2)c1S(=O)(=O)Nc1cc(C)ccc1C,2.25% (inactive),
CCn1c(CNC(=O)C23CC4CC(CC(C4)C2)C3)nnc1SCC(=O)Nc1ccc(OC)cc1,,10 µM (active)
NC(=O)Nc1ccc(/C=C/c2ccnc3ccccc23)cc1,-8.22% (inactive),
COc1cc2nc(C#Cc3nc4cc(OC)c(OC)cc4[nH]3)[nH]c2cc1OC,0.338% (inactive),
O=C1O/C(=C\c2ccc(O)cc2)C(O)=C1c1ccc(O)cc1,0.495% (inactive),
COc1ccc(-c2[nH]c3c(c2-c2c(-n4cccc4)n(C)c(=O)n(C)c2=O)c(=O)n(C)c(=O)n3C)cc1,4.14% (inactive),
COc1cccc(C(=O)NC(=O)Nc2ccc(-c3cc(C(F)(F)F)nn3-c3ccccc3)cc2)c1,3.03% (inactive),
Cc1oc2c(c1C(=O)Nc1ccc(F)c(F)c1)C1=NCCN1C=N2,2.52% (inactive),
CN(C(=N)N)c1ccc(/C=C2\C=Cc3ccccc32)cc1,0.609% (inactive),
Cc1cccc(CNC(=O)c2cnc3sc(N4CCCCC4)nn3c2=O)c1,2.64% (inactive),
C=C1C=C(C(F)F)n2ncc(C(=O)NCCc3ccccc3OC)c2N1,1.18% (inactive),
COC(=O)c1ccc(OC)c(Cn2c(=O)n(Cc3ccccc3)c(=O)c3c2c2cc(OC)ccc2n3C)c1,-5.74% (inactive),
CCCNC(=O)C1CCN(c2nc3ccc(C)cc3[nH]2)CC1,0.307% (inactive),
CCN(CC)/[N+]([O-])=N/OCOC(=O)Cc1c(C)n(C(=O)c2ccc(Cl)cc2)c2ccc(OC)cc12,-2.29% (inactive),
Nc1ncnc2nnsc12,-0.535% (inactive),

# From PubChem BioAssay AID602310 (National Center for Advancing Translational Sciences (NCATS), 2012)
